Data published in PubChem BioAssay AID489008 (National Center for Advancing Translational Sciences (NCATS), 2010).
Records with an inconclusive call do not appear. The source made the active and inactive calls. Calls follow the shape of the dose curve; as a rule, active = well fitted inhibition curve with a large enough effect; inconclusive = small, poorly fitted or top-dose-only effect; inactive = flat fitted curve, though single readings scatter.

The molecules below were run against Ferritin light chain (Equus caballus) (UniProt P02791) (assay: Confirmation Assay for Identification of Novel General Anesthetics). Conditions: apoferritin 1-aminoanthracene fluorescence displacement.
Ferritin light chain (Equus caballus), sequence (P02791 2-175 limits assumed): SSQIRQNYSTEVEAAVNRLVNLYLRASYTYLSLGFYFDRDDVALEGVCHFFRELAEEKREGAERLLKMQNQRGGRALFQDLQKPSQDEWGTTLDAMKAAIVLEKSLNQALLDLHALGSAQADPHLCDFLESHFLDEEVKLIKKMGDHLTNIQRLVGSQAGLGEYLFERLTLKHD
In short: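 Competitive displacement of profluorescent 1-aminoanthracene from 10 uM horse-spleen apoferritin in 50% saturated 1-AMA/PBS; 10 min RT, fluorescence Ex 380/Em 535. Normalized to free 1-AMA and complex; four-parameter Hill fit.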
Also: nearly all actives have a fitted effect of over 40% in size.
Potency is read from the fitted curve at half-maximal effect.

Potency, active:
Cc1ccc(S(=O)(=O)NCCc2ccccc2)cc1 15.8 µM, O=C(CCC(=O)c1ccc(Cl)cc1)OCC(=O)c1ccccc1 17.8 µM, Cc1csc(Nc2ccc(Cl)cc2)n1 31.6 µM, CC1Cc2ccccc2N1C(=O)COC(=O)c1cccnc1Cl (stereo not drawn) 15.8 µM, Cc1cc(C)cc(OCc2nnc(SCC(=O)OC(C)C)o2)c1 12.6 µM, Cc1cc(C)n(-c2ccc(C(=O)NCc3ccc4c(c3)OCO4)cc2)n1 15.8 µM, Nc1nnc(CCC2CCCCC2)s1 10 µM, Cc1cccc(OCCC(=O)OCC(=O)N2CCc3ccccc32)c1 10 µM, O=c1c2c3c(sc2ncn1-n1cccc1)CCCCC3 10 µM, Cc1c(Br)cc(C(=O)N2CCCCCC2)c(C)c1C 17.8 µM, N/C(Cc1ccc(Cl)cc1)=N\OC(=O)c1cccc2ccccc12 8.91 µM, O=c1cc(C23CC4CC(CC(C4)C2)C3)[nH][nH]1 12.6 µM, NC(=O)COC(=O)CC12CC3CC(CC(Br)(C3)C1)C2 17.8 µM, O=C(Oc1cccc(O)c1)C1CCCCC1 11.2 µM, Cc1cc(N2CC(C(=O)Nc3nccs3)CC2=O)ccc1C(C)C (stereo not drawn) 14.1 µM, Cc1ccc(-c2ccc(=O)n(CC(=O)NCCC(C)C)n2)cc1 5.01 µM, Cc1cc(S(=O)(=O)NCCc2ccccc2)c(C)s1 15.8 µM, NCCOc1ccc(C23CC4CC(CC(C4)C2)C3)cc1 11.2 µM, Cc1cc(C)n(Cc2ccccc2Cl)n1 12.6 µM, O=C(CN1CCOCC1)Nc1ccc(C2CCCCC2)cc1 31.6 µM, O=C(CNC(=O)c1ccco1)OCC(=O)c1ccc2c(c1)CCCC2 31.6 µM, CC(C)c1ccccc1OCC(=O)N1CCCCCCC1 11.2 µM, Cc1ccc(CNC(=O)c2nnn(-c3cccc(C)c3)c2N)cc1 17.8 µM, Nc1c(C(=O)NCc2ccccc2)nnn1Cc1cccc(Cl)c1 3.98 µM, CC(C)c1ccc(NC(=O)C2CC3CCC2C3)cc1 (stereo not drawn) 31.6 µM, O=C1CC2(CCCC2)CC(=O)N1c1ccccc1 15.8 µM, Cc1ccccc1Cn1c(C)cc(C)c(C#N)c1=O 15.8 µM, O=c1[nH]cnc2sc3c(c12)CCCCC3 15.8 µM, CC(C)CCOc1ccc(C2N=C(N)Nc3nc4ccccc4n32)cc1 (stereo not drawn) 12.6 µM, CC1(COc2ccc(CC3SC(=O)NC3=O)cc2)CCCCC1 (stereo not drawn) 14.1 µM, O=C(CSCCO)Nc1ccc(C2CCCCC2)cc1 20 µM, O=S(=O)(Nc1cnc2ccccc2c1)N1CCCCCC1 28.2 µM, Nc1ccc(C23CC4CC(CC(C4)C2)C3)cc1 7.08 µM, O=C(Nc1cccc(F)c1)N1CCCCCC1 12.6 µM, CCN1C(=O)N(c2ccc(Cl)cc2)C(C)=CC1(C)C 35.5 µM, O=S(=O)(Nc1ccc2c(c1)CCC2)c1cccs1 17.8 µM, Cc1cccc(NC(=O)N2CCCCCC2)c1 11.2 µM, O=C1CCCCCCC1Sc1ccccc1[N+](=O)[O-] (stereo not drawn) 7.94 µM
